The campaign covered roughly 310,000 compounds. About 14,000 (4.5%) showed an effect of 50% or more. The effect is printed as a negative number. The full list was thinned out, with strong results kept by preference.
Biological target: human ether-à-go-go-related gene (hERG) potassium channel (human, UniProt Q12809)
Test: primary screen, population patch clamp on CHO cells stably expressing hERG; higher = less effect of the substance
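Note: peak tail current of the secondary pulse compared with the same well before compound.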

Sequence of human ether-à-go-go-related gene (hERG) potassium channel (Q12809 whole entry, looked up): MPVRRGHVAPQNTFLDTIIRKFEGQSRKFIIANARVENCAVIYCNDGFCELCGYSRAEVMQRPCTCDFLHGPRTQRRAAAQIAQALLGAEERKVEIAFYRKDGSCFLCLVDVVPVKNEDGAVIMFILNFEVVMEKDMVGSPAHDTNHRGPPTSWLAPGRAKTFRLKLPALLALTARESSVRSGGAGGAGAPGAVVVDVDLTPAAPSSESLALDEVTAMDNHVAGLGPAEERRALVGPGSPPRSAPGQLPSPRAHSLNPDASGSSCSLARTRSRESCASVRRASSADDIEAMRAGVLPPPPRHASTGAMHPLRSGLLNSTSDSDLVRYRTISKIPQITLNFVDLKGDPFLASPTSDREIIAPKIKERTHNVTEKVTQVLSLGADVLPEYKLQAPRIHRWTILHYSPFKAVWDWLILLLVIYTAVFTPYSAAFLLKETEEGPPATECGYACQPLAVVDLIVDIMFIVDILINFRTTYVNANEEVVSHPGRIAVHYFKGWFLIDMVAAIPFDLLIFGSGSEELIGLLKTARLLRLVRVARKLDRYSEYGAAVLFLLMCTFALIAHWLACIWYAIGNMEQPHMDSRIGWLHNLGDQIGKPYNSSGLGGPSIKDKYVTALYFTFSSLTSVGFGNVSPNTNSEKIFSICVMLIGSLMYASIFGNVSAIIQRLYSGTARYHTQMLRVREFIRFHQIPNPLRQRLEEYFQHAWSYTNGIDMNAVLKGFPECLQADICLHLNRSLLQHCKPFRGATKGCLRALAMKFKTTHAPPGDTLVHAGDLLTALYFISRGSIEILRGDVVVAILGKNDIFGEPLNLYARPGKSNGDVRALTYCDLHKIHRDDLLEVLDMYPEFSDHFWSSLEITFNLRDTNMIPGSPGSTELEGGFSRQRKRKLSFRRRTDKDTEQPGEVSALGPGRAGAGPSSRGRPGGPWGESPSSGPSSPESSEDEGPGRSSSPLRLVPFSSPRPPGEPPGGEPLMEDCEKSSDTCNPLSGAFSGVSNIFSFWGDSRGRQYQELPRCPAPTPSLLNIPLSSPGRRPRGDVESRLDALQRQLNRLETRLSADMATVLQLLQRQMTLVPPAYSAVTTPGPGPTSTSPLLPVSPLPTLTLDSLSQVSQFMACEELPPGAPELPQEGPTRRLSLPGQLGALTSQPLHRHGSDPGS

In order of falling “hERG current change (%, negative = inhibition) at 10uM” value:
1. COc1cc(CC(=O)OCC(=O)N2CC(C)CC(C)C2)cc(OC)c1OC (centres unmarked)  30.9%
2. COc1ccc(NC(=O)CC2SC(=N)N(c3ccccc3)C2=O)c(OC)c1 (centres unmarked)  29.4%
3. O=C1CN(Cc2nc3cc(Cl)ccc3c(=O)[nH]2)CCN1  25.4%
4. O=C(OCC(=O)N1CCOCC1)c1ccc(N2CCOCC2)c([N+](=O)[O-])c1  19.9%
5. COc1cc(Cl)c(C)cc1NC(=O)c1ccc2c(c1)OCO2  19%
6. CCCCn1c(N)c(N(CC(C)C)C(=O)C2CC(=O)N(c3ccc(CC)cc3)C2)c(=O)[nH]c1=O (centres unmarked)  18.8%
7. N#CCC(=O)Nc1ccc(C(=O)N2CCN(c3ccccn3)CC2)cc1  18.4%
8. CN(C)C(=S)c1ccc2ccccc2n1  17.1%
9. CC(=O)c1ccc(N(CC(=O)NC2CCCC2)C(=O)c2csnn2)cc1  13.8%
10. COc1cc(-c2c(-c3cc(OC)c(OC)c(OC)c3)noc2C)ccc1F  13.6%
11. COc1ccc(C)cc1S(=O)(=O)N1CCCC(N2CCOCC2)C1 (centres unmarked)  13.4%
12. CCN(CC)c1ccc(C(=S)NCc2ccccc2)cc1  13%
13. NC(=O)c1ccc(NC(=O)CN2CCN(c3ccccc3)CC2)cc1  12.6%
14. CC(C(=O)Nc1ccccc1F)N1CCN(C)CC1.O=C(O)C(=O)O (centres unmarked)  11.9%
15. COC(=O)c1ccc(NC(=O)CN2CCN(c3ccc(Cl)cc3)CC2)cc1  11.9%
16. CCCC(=O)NC(=S)Nc1sc2c(c1C(N)=O)CCC2  11.7%
17. O=C(Cn1c(NCCO)nc2ccccc21)NCCc1ccc(F)cc1  10.6%
18. Cc1ccc(SCC(=O)Nc2ccc(N3CCOCC3)cc2)c(C)c1  10.5%
19. Cc1ccc(S(=O)(=O)N2CCCCC2)cc1NC(=O)Cn1c(=O)cnc2ccccc21  9.61%
20. O=c1oc2ccccc2c2c1nnn2CCO  8.06%
21. COc1cc(-c2noc(C)c2-c2ccc3[nH]ccc3c2)cc(OC)c1OC  8.02%
22. Cc1nnn(C23CC4CC(CC(C4)C2)C3)n1  7.98%
23. O=S(=O)(/C=C/c1ccccc1)N1CCOCC1  7.65%
24. O=C(CN1CCN(c2ccc(F)cc2)CC1)Nc1ccccc1  6.74%
25. O=C(Nc1ccc2nc(-c3ccccn3)c(-c3ccccn3)nc2c1)N1CCOCC1  5.82%
26. CC(=O)OC[C@]1(OC(C)=O)C[C@@]23CC[C@H]4[C@@](C)(CCC[C@@]4(C)C(=O)O)[C@@H]2CC[C@@H]1C3  4.84%
27. N#CC1=C(N)OC2=C(C(=O)CCC2)[C@]12C(=O)N(CC(N)=O)c1ccccc12  4.73%
28. CCOC(=O)c1[nH]cnc1C(=O)Nc1ccc([N+](=O)[O-])cc1  4.57%
29. COC(=O)c1c(NC(=O)C2CCC2)sc(C(=O)N(C)C)c1C  4%
30. O=C(CSc1ccccc1F)Nc1ccc(N2CCOCC2)cc1  3.82%
31. CC(OC(=O)Cn1cnc2c1c(=O)n(C)c(=O)n2C)C(=O)NCc1ccccc1 (centres unmarked)  3.36%
32. O=C(CCc1ccccn1)NC1CCCc2c1cnn2-c1ccc(F)cc1F (centres unmarked)  3.18%
33. O=C(CN1CCOCC1)Nc1ccc(F)cc1  2.97%
34. O=c1[nH]c(CN2CCN(S(=O)(=O)c3ccc4ccccc4c3)CC2)nc2ccccc12  2.03%
35. O=C(/C=C/c1ccc2c(c1)OCO2)c1c(O)n(CCc2ccccc2)c(=O)[nH]c1=O  1.79%
36. CC(C)CC(NS(=O)(=O)OCC(Cl)(Cl)Cl)c1ccccc1 (centres unmarked)  1.57%
37. O=C(Nc1ccc(C(=O)N2CCCC2)cc1)c1ccc(F)cc1Cl  0.232%
38. CC(C)C(=O)N1CCN(c2ccc(NC(=O)c3ccc(Br)o3)cc2)CC1  -0.0806%
39. O=C(Nc1ccc(N2CCN(C(=O)c3ccc(Cl)cc3)CC2)cc1)c1cc2ccccc2o1  -0.396%
40. CC1CCN(c2ccc(C(=O)N3CCOCC3)cc2[N+](=O)[O-])CC1  -0.762%
41. O=C(CN1CCOCC1)Nc1ccc(Cl)cc1  -1.12%
42. CC(=O)Nc1ccc(S(=O)(=O)N(C)CC(=O)OCC(=O)N2CCCCC2)cc1  -1.43%
43. Cc1noc(C)c1S(=O)(=O)Nc1ccc(C(=O)N2CCN(c3cccc(Cl)c3)CC2)cc1  -4.16%
44. CSCCC(NC(=O)c1ccco1)C(=O)N1CCCCCCC1 (centres unmarked)  -4.39%
45. COc1ccccc1CCNC(=O)c1c(C)nn(CC(C)C)c1Cl  -4.9%
46. CCN1C(=O)N(CC)C2C1N(C(C)=O)C(=O)N2C(C)=O (centres unmarked)  -6.42%
47. CCOc1ncccc1C(=O)OCC(=O)c1cc(C)n(Cc2ccco2)c1C  -7.34%
48. CC(=O)N1CCN(c2nc(CC(C)C)c3c(c2C#N)CCC3)CC1  -9.82%
49. O=S(=O)(Nc1cccc2c1CCCC2)c1ccc(Cl)cc1  -9.87%
50. CC(C)c1ccc(OCc2nc(-c3ccccn3)no2)c(Br)c1  -10.6%
51. COc1ccc(NC(=O)Cn2c(=O)cnc3ccccc32)cc1S(=O)(=O)N1CCCCC1  -10.9%
52. COc1cc(CCC(=O)OCC(=O)Nc2ccc(Br)cc2F)cc(OC)c1OC  -11.6%
53. O=c1[nH]c(CN2CCN(S(=O)(=O)c3ccc(Cl)cc3)CC2)nc2cc(Cl)ccc12  -11.8%
54. CCS(=O)(=O)N1CCN(Cc2nc3ccccc3c(=O)[nH]2)CC1  -12.9%
55. O=C(CCc1nnc(CCCCc2ccccc2)o1)NCCCc1cccnc1  -14.8%
56. O=C(Nc1ccc(N2CCN(C(=O)c3cccs3)CC2)cc1)c1ccc(F)cc1  -15.3%
57. S=C(Nc1ccc2nc(-c3ccccn3)c(-c3ccccn3)nc2c1)N1CCCCCC1  -15.6%
58. COc1cc2nc(CN3CCN(S(=O)(=O)c4ccc(C)c(C)c4)CC3)[nH]c(=O)c2cc1OC  -16.8%
59. N#Cc1ccccc1N1CCN(C(=O)c2ccc(NC(=O)c3ccc(Br)o3)cc2)CC1  -18.9%
60. O=C(c1ccc(Br)o1)N1CCN(c2ccccn2)CC1  -19.3%
61. COc1cccc(C(=O)Nc2ccc(N3CCN(C(=O)c4cccs4)CC3)cc2)c1  -19.7%
62. O=C(Nc1ccccc1N1CCOCC1)c1ccc(N2CCOCC2)c([N+](=O)[O-])c1  -20.7%
63. O=C(Nc1ccc(N2CCCC2)cc1)c1ccc(Br)o1  -20.8%
64. O=C(Cn1c(=O)cnc2ccccc21)Nc1cccc(S(=O)(=O)N2CCOCC2)c1  -21%
65. Nc1ccc(C(=O)OCC(=O)N2CCc3ccccc3C2)cc1[N+](=O)[O-]  -21.1%
66. O=C(Nc1ccc(CN2CCOCC2)cc1)c1ccc(N2CCCC2)c([N+](=O)[O-])c1  -21.4%
67. O=C(COC(=O)c1cc(-c2ccccc2)nc2ccccc12)NCC1CCCO1 (centres unmarked)  -22.4%
68. O=C(c1ccc(N2CCCCC2)c([N+](=O)[O-])c1)N1CCOCC1  -22.6%
69. CC(C)Cc1nc(N2CCN(C(=O)C(C)C)CC2)c(C#N)c2c1CCC2  -27.2%
70. O=C(CN1CCN(c2ccc(F)cc2)CC1)Nc1ccc(F)c(F)c1  -27.8%
71. O=C(CN1CCN(CC(=O)Nc2cccc(F)c2)CC1)Nc1ccc(-c2ccccc2)cc1  -28.6%
72. Cc1ccc(NC(=O)Cn2c(=O)cnc3ccccc32)cc1S(=O)(=O)N1CCOCC1  -30.4%
73. COc1cc2nc(CN3CCN(S(=O)(=O)c4c(F)cccc4F)CC3)[nH]c(=O)c2cc1OC  -33.4%
74. O=C(CN1CCN(c2ccccc2)CC1)Nc1ccc(F)cc1  -39.7%
75. O=C(NCC(=O)N1CCN(C(=O)c2ccco2)CC1)c1cccc(Cl)c1  -48.6%
76. O=C(Cn1c(=O)cnc2ccccc21)Nc1cccc(S(=O)(=O)N2CCCCC2)c1  -50.3%
77. Cc1ccc(NC(=O)Cn2c(=O)cnc3ccccc32)cc1S(=O)(=O)N1CCCCC1  -50.8%
78. O=C(OCC(=O)N1CCc2ccccc2C1)c1ccc(N2CCOCC2)c([N+](=O)[O-])c1  -51%
79. NC(=O)c1ccc(NC(=O)CN2CCN(c3ccc(Cl)cc3)CC2)cc1  -51.3%
80. CCCC(=O)N1CCN(c2nc(CC(C)C)c3c(c2C#N)CCC3)CC1  -53%
81. COc1cc2nc(CN3CCN(S(=O)(=O)c4ccc(Cl)cc4)CC3)[nH]c(=O)c2cc1OC  -58.2%
82. O=C(CSc1cc(Cl)ccc1Cl)Nc1ccc(N2CCOCC2)cc1  -58.3%
83. O=C(CN1CCN(c2ccc(Cl)cc2)CC1)Nc1ccc(F)cc1  -60.9%
84. O=C(Nc1ccc(N2CCN(C(=O)c3cccs3)CC2)cc1)c1cccc(F)c1  -62.6%
85. O=c1[nH]c(CN2CCN(S(=O)(=O)/C=C/c3ccccc3)CC2)nc2cc(Cl)ccc12  -65.8%
86. O=C(CN1CCN(CC(=O)Nc2ccc(-c3ccccc3)cc2)CC1)Nc1ccc(F)cc1  -66.2%
87. O=c1[nH]c(CN2CCN(S(=O)(=O)/C=C/c3ccccc3)CC2)nc2ccccc12  -66.5%
88. Cl.O=C(NN1CCN(Cc2ccccc2)CC1)c1ccc(N2CCOCC2)c([N+](=O)[O-])c1  -66.6%
89. O=C(Nc1ccc(C(=O)N2CCN(c3ccccn3)CC2)cc1)c1ccc(Br)o1  -66.7%
90. O=C(c1ccc(N2CCOCC2)c([N+](=O)[O-])c1)N1CCN(Cc2ccccc2)CC1  -66.9%
91. COC(=O)c1cc(-c2c(-c3cc(OC)c(OC)c(OC)c3)noc2C)cc([N+](=O)[O-])c1  -67.8%
92. S=C(Nc1ccc2nc(-c3ccccn3)c(-c3ccccn3)nc2c1)N1CCOCC1  -69.6%
93. O=C(Nc1ccc(N2CCN(C(=O)c3ccc(Cl)cc3)CC2)cc1)c1ccc(Br)o1  -75.3%
94. O=C(Nc1ccc(N2CCN(C(=O)c3ccccc3)CC2)cc1)c1ccc(Br)o1  -75.9%
95. O=C(CN1CCN(CC(=O)Nc2ccc(Cl)cc2)CC1)Nc1ccc(F)cc1  -76.9%
